USP8 block – blocks human USP8 ubiquitin-rhodamine cleavage | P40818 | purified USP8, Ub-rhodamine cleavage fluorescence, 30 min | inhibition, % at 20 µM | hit rate 4.2% among 47,000
USP17 inh – blocks human USP17 ubiquitin-rhodamine cleavage. A8MUK1. purified USP17, Ub-rhodamine cleavage fluorescence, 3 h. inhibition, % at 50 µM. hit rate 6.5% among 47,000. AID 1645855
Target sequence (A8MUK1 whole entry, looked up): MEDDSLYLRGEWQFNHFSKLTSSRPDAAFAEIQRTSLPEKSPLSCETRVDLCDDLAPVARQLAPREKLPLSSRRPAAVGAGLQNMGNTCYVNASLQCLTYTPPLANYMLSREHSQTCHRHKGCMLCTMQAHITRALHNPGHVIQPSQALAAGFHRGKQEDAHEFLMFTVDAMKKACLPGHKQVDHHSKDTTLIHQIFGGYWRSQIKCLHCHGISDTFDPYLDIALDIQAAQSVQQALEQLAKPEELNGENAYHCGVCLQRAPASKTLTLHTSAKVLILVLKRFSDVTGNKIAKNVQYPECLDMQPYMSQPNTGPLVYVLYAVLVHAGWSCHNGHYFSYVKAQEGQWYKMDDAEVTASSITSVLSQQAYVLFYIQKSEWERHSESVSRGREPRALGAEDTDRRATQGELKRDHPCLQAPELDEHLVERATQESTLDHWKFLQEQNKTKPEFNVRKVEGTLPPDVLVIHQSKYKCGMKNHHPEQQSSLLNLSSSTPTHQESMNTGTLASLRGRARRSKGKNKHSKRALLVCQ
USP10 inh – inhibitors of human USP10 deubiquitinase | inhibition, % at 20 µM | purified USP10, Ub-rhodamine fluorescence, 60 min | Q14694 | hit rate 1.1% among 47,000 | AID 1645856
USP30 inh – inhibitors of human USP30 deubiquitinase | Q70CQ3 | purified USP30, Ub-rhodamine cleavage fluorescence | inhibition, % at 25 µM | hit rate 5.3% among 47,000
USP28 inh – inhibitors of human USP28 deubiquitinase | hit rate 3% among 47,000 | Q96RU2 | purified USP28, Ub-rhodamine cleavage fluorescence, 30 min | inhibition, % at 25 µM
Of the large screens only hits and unclear results are named; the others gave an inactive call. A selection: hits, their analogues and other compounds. The true share with any hit is near 14%. Rule as the data show it: active = inhibition above about 30%; inactive = the rest.

COC(=O)c1cc(NC(=O)COc2ccccc2F)ccc1N1CCOCC1	none
CCc1ccccc1NC(=O)COc1ccc(Nc2ccccc2)cc1	USP8 block 35.4, USP17 inh 46.0, USP30 inh 38.5
O=C(Nc1ccccc1)c1ccc2noc(-c3ccc(F)cc3)c2c1	none
CCOC(=O)CNc1nc(N2CCCCC2)nc(N2CCCCC2)n1	none
Cc1ccc(-n2nnc(-c3noc(-c4ccccn4)n3)c2C)cc1	none
CC(C)CC(=O)N1CCCC1c1nnc(C(=O)Nc2cccc(F)c2)s1 (configuration not stated)	none
Cc1nnc(-c2nnc(NCc3ccccc3)c3ccccc23)o1	none
CCOc1ccc(CN2C(=O)c3ccccc3C2C(=O)NCc2ccccc2OC)cc1 (configuration not stated)	USP17 inh 40.0, USP30 inh 32.6
COc1cc2c(cc1OC)-c1cc(N(C(C)=O)c3ccc4c5c(cccc35)CC4)nc(=O)n1CC2	USP17 inh 38
Cc1noc(-c2ccc(SCC(=O)N3CCC(C)CC3)nc2)n1	none
CCN(CC)C(=O)c1sc(NC(=O)c2cc(-c3ccccc3Cl)nc3ccccc23)c(C(N)=O)c1C	USP8 block 47.1, USP10 inh 44.0
CC(=O)c1ccc(NC(=O)COc2coc(CN3CCc4ccccc4C3)cc2=O)cc1	USP17 inh 46
COc1cccc(NC(=O)C2CCN(C(=O)c3cc(-c4cccnc4)n[nH]3)CC2)c1	USP28 inh 57
Cc1ccccc1Cn1ccc(NC(=O)c2noc(C)c2[N+](=O)[O-])n1	USP28 inh 75
Cc1ccc(NC(=O)C2C3C=CC4(O3)C2C(=O)N(Cc2ccccc2)C4C(=O)NC2CCCCC2)cc1 (configuration not stated)	none
Oc1sc(C=Nc2cc(Cl)ccc2Cl)c2ccccc12	USP8 block 47, USP17 inh 54
CC1NC(=O)C(CC(N)=O)NC(=O)C(C(C)O)NC(=O)C(C(C)C)NC(=O)C(C(C)C)NC(=O)C(NC(=O)CC(O)CCCCCCCCCCCCN=C(N)N)C(C)OC1=O (configuration not stated)	USP17 inh 70, USP30 inh 90, USP28 inh 84
CC(Sc1nc2ccccc2[nH]1)C(=O)NCc1ccc2c(c1)OCO2 (configuration not stated)	none
COc1ccc2[nH]c(C(=O)NCc3ccc(C)o3)cc2c1	none (no result: USP30 inh, USP28 inh)
O=C(Nc1ccc2c(c1)CCN2S(=O)(=O)c1ccccc1)Nc1ccc(F)cc1F	USP28 inh 42.9
CCOC(=O)C(C)Sc1ncnc2c1sc1nc(N3CCCC3)c3c(c12)CC(C)(C)OC3 (configuration not stated)	USP8 block 46
COc1ccc(-c2cc(C(=O)Nc3ccnn3Cc3ccccc3)no2)cc1	USP17 inh 37, USP30 inh 32
CCc1nc(=O)c2ccccc2n1C1=CCN(C(=O)c2scnc2C)CC1	none
COc1cccc(C(=O)Nc2ccccc2C(=O)NCCc2ccccc2)c1	USP30 inh 49
CC(C)N1CC2CN(Cc3ccc(F)cc3)CCN2Cc2ccccc21 (configuration not stated)	none
O=C1NCC2(CCC(C(=O)N3CCCC(CO)C3)CC2)Oc2ccccc21 (configuration not stated)	none
Cn1c(C2CCN(S(=O)(=O)c3ccc(F)cc3)C2)nc2cccnc21 (configuration not stated)	none
COc1ccccc1/C=C(/C(=O)N1CCN(Cc2ccc3c(c2)OCO3)CC1)c1ccccc1	USP30 inh 41.8
COc1ccc(Cl)cc1-c1nc(-c2cccnc2)no1	USP17 inh 35
Cc1ccc(-c2ncc(C(=O)Nc3ccccc3Cl)c(-c3ccncc3)n2)cc1	USP8 block 31
COc1cc2c(=O)n(CCCC(=O)NCC3CCCO3)c(=O)n(CC(=O)c3ccc(Cl)cc3)c2cc1OC (configuration not stated)	none
Cc1ccc(NC(=O)CCC(=O)Nc2ccc3nc(N4CCCCC4)cc(C)c3c2)c(Br)c1	USP8 block 33, USP17 inh 63, USP30 inh 34
Cc1nc2cc(-c3noc(-c4cccc5[nH]ccc45)n3)ccc2o1	USP8 block 55, USP17 inh 36, USP28 inh 42
O=C(CSc1nccn1C1CCCCC1)Nc1ccc(F)cc1F	none
Cc1oc(C2CC2)cc1C(=O)N1CCC2(CC1)CC1(CO2)Nc2ccccc2-n2cccc21 (configuration not stated)	USP8 block 92, USP17 inh 71
c1cnc(-c2nc(-c3ccc(-c4csc(C5CC5)n4)cc3)no2)cn1	none
CCCCOc1ccc(-c2nc(SC(C)C(=O)Nc3ccccc3)c3c4c(sc3n2)COC(C)(C)C4)cc1 (configuration not stated)	none
CCCc1nc2sc3c(NCCCN4CCOCC4)ncnc3c2c2c1CCC2	USP28 inh 84
O=c1[nH]c2cc3c(cc2cc1CNCc1ccc2c(c1)OCO2)OCCO3	none
Cc1ccc2nc(N3C(=O)c4oc5ccccc5c(=O)c4C3c3ccc(C)o3)sc2c1 (configuration not stated)	USP17 inh 40, USP30 inh 41
CCCCOC(=O)c1c(C)oc2c1cc(NS(=O)(=O)c1ccc(CC)cc1)c1ccccc12	USP8 block 45
COc1cccc(-n2cnc3cc(C(=O)N4CCCCC4)ccc3c2=O)c1	none
O=C(CCn1c(=O)c2ccccc2n(Cc2ccc([N+](=O)[O-])cc2)c1=O)NCc1ccco1	none
Cc1ccc2nc(-c3cc4ccc(C)c(C)c4[nH]c3=O)c(NC3CCCC3)n2c1	USP17 inh 41
N#Cc1ccc(Cl)cc1NC(=O)CN1C(=O)c2ccccc2S1(=O)=O	none
COCCN1C(=O)c2ccccc2C(C(=O)NCc2ccccc2OC)C12CCCC2 (configuration not stated)	none
COc1ccc(NC(=O)Cc2sc(Nc3cccc(OC)c3)nc2O)cc1	none
CS(=O)(=O)N1CCN(c2ccccc2NC(=O)COc2ccc(Br)cc2)CC1	USP8 block 92, USP17 inh 93, USP10 inh 72 (no result: USP30 inh, USP28 inh)
COc1ccc(S(=O)(=O)Nc2ccc(Nc3ccc(-n4cccn4)nn3)cc2)cc1	USP17 inh 47, USP30 inh 62
CCOCCCn1cc(OC(=O)c2ccccc2)c2c1nc(-c1ccccc1)n1c3ccccc3nc21	none (no result: USP30 inh, USP28 inh)
Cc1ccc(-c2n[nH]c3c2C(c2ccccc2F)N(c2ccccc2)C3=O)cc1 (configuration not stated)	USP8 block 71, USP17 inh 69, USP30 inh 55
CC1(C)c2ccc3c(c2C(=O)C2OC21)C(O)OC3=O (configuration not stated)	none
Cc1ccc(C(=O)/C=C/c2ccc3c(c2)OCCO3)c(OCc2ccccc2)c1	none (no result: USP17 inh)
COCCN1C(=O)CCc2cc(NS(=O)(=O)c3ccccc3C)ccc21	none
CCN1CCN(c2cc(C)c3cc(NC(=O)C4CC4)ccc3n2)CC1	none
CC(=O)c1ccccc1NC(=O)COc1ncnc2scc(-c3ccc(F)cc3)c12	none
COc1cc(-n2c(=O)c3ccccc3n(CC(=O)NCC3CCCO3)c2=O)cc(OC)c1OC (configuration not stated)	none
CCOc1ccc(-c2cnc(NCc3cccc(C)c3)n2C)cc1	USP8 block 53.2
COc1ccccc1CC(=O)N1CCC(c2nn(CCN)c3nccnc23)C1 (configuration not stated)	USP30 inh 34.6
CCCCNC(=O)CN1CCC2(CC1)Nc1cc(Cl)ccc1C1=NCCN12	none
C[C@@H]1CO[C@@H]2C3=C(C(=O)C=CC3=O)[C@H]3OC(=O)[C@@H]4CCC5[C@@H]1CCC52C34 (some centres not stated)	USP8 block 34.0, USP17 inh 80.5, USP10 inh 33.7, USP30 inh 59.1, USP28 inh 61.9
Cc1ccc(CNS(=O)(=O)c2cc3[nH]c4c(c3cc2C)C(=O)CCC4)cc1	USP28 inh 43.6
